According to PubChem BioAssay (Tox21):
Inconclusive results are not listed. Calls of active or inactive are those of the source. Unless noted, calls come from the whole dose curve.

Columns and labels:
[1] = Nuclear factor erythroid 2-related factor 2/antioxidant responsive element (Nrf2/ARE) small molecule agonists: qHTS cell viability counter screen in human keratinocytes (AID 1919968; active = well fitted curve in the direction sought with a large enough effect in the repeat runs; an effect the other way counts as inactive or inconclusive; note: nearly all actives have a fitted effect of over 55% in size; note: potency is the fitted concentration of half-maximal effect)
Outline: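 KeratinoSens cells (HaCaT keratinocytes stably carrying an ARE-luciferase reporter) were seeded at 1,500 cells/well and rested 5 h at 37 C/5% CO2. They were then exposed to compounds in DMSO for 23 h. Viability was read by CellTiter-Fluor fluorescence after 1 h.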

[2] = target: Gonadotropin-releasing hormone receptor (Homo sapiens) (UniProt P30968); test: Human gonadotropin-releasing hormone receptor (GnRHR) small molecule agonists, calcium flux assay in GnRHR-HEK293 cells (AID 1920063); note: nearly all actives have a fitted effect of over 35% in size; note: potency is the fitted concentration of half-maximal effect
Outline: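 HEK293 cells stably expressing human GnRHR were plated 18 h at 37 °C, loaded with calcium dye 1 h at 37 °C, then given compound in agonist mode; fluorescence (Ex/Em 480/540) read kinetically for 3 min at 1 s intervals.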

[3] = target: KiSS-1 receptor (Homo sapiens) (UniProt Q969F8); test: Human kisspeptin (KISS1R) small molecule agonists, calcium flux assay in KISS1R-HEK293 cells (AID 1920064; active = well fitted curve in the direction sought with a large enough effect in the repeat runs; an effect the other way counts as inactive or inconclusive)
Outline: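 HEK293 cells stably expressing human KISS1R were plated 18 h at 37 °C, loaded with calcium dye for 1 h at 37 °C, then given compound by pin tool. Fluorescence (Ex/Em 480/540) was read kinetically for 3 min.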

[4] = G protein-coupled receptor (GPCR) small molecule agonists, calcium flux assay: HEK293 wild type cell line counter screen (AID 1920065)
Outline: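 Cells were plated and cultured 18 h at 37 C/5% CO2, then loaded with calcium dye for 1 h at 37 C. Compounds in DMSO were pin-transferred in agonist mode, and fluorescence (Ex/Em 480/540) was read kinetically for 3 min at 1 s intervals.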

[5] = p53 small molecule agonists, cell-based qHTS assay with human liver microsomes (AID 1963577);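 note: p53 response element beta-lactamase reporter cells with liver microsomes plus NADPH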
Outline: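 Metabolically competent format: test substances, human liver microsomes and NADPH (both 0.5 mg/mL final) incubated with p53RE-bla cells 16 h at 37 C. Beta-lactamase reporter signal then quantified by fluorescence.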

[6] = p53 small molecule agonists, cell-based qHTS assay with human liver microsomes: qHTS cell viability counter screen (AID 1963579); note: nearly all actives have a fitted effect of over 45% in size; note: potency is the fitted concentration of half-maximal effect
Outline: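 Tox21 library compounds, delivered from DMSO stocks, were tested on p53RE-bla cells together with 0.5 mg/mL human liver microsomes and 0.5 mg/mL NADPH (final) over 16 h at 37 C; CellTiter-Glo luminescence served as the cytotoxicity measure.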

[7] = p53 small molecule agonists, cell-based qHTS assay: qHTS cell viability counter screen (AID 1963581); note: nearly all actives have a fitted effect of over 45% in size; note: potency is the fitted concentration of half-maximal effect
Outline: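 p53RE-bla HCT-116 cells were exposed to compounds for 16 h at 37 C; after the beta-lactamase FRET read in the same wells, CellTiter-Glo was added and luminescence (intracellular ATP) read after 30 min at room temperature.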

[8] = target: 5-hydroxytryptamine receptor 2A (Homo sapiens) (UniProt P28223); test: 5-hydroxytryptamine receptor 2A (HTR2A) small molecule antagonists, cell-based qHTS assay (AID 1963586); note: nearly all actives have a fitted effect of over 45% in size
Outline: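 Antagonist-mode intracellular calcium assay: DOI (4 nM) added after 5 min compound pre-incubation at room temperature to dye-loaded HTR2A-CHO cells. Fluorescence followed for 3 min, sampled every second.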

[9] = target: 5-hydroxytryptamine receptor 2A (Homo sapiens) (UniProt P28223); test: 5-hydroxytryptamine receptor 2A (HTR2A) small molecule agonists, cell-based qHTS assay (AID 1963587); note: nearly all actives have a fitted effect of over 30% in size; note: potency is the fitted concentration of half-maximal effect
Outline: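 HTR2A-CHO cells, plated 18 h at 37 C/5% CO2, dye-loaded 1 h at 37 C; compounds in DMSO added by pin tool (agonist mode). Intracellular calcium flux read as kinetic fluorescence on FDSS over 2 min at 1 s intervals.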

[10] = target: Muscarinic acetylcholine receptor M1 (Homo sapiens) (UniProt P11229); test: Cholinergic receptor muscarinic 1 (CHRM1) small molecule agonists, cell-based qHTS assay (AID 1963589); note: nearly all actives have a fitted effect of over 35% in size
Outline: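 CHO cells stably expressing human CHRM1, seeded 18 h at 37 C/5% CO2, dye-loaded 1 h at 37 C, then given compound in agonist mode; intracellular calcium fluorescence read kinetically at 1 s intervals. Fifteen concentrations, three independent runs.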

[11] = cAMP Responsive Elements (CRE) small molecule agonists, cell-based qHTS assay (AID 1963590)
Outline: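 CRE-bla HEK 293T cells in DMEM with 10% dialyzed FBS, NEAA, pyruvate and 25 mM HEPES were plated 18 h at 37 C/5% CO2, then exposed to compounds in DMSO for 3 h before LiveBLAzer B/G FRET substrate addition.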

[12] = cAMP Responsive Elements (CRE) small molecule antagonists, cell-based qHTS assay (AID 1963591; active = well fitted inhibition curve with a large enough effect in the signal ratio in the repeat runs, not every such curve was filed as active; the % refers to the signal ratio)
Outline: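 CRE-bla HEK293T cells were plated 18 h at 37 °C/5% CO2, pinned with compound in DMSO, then stimulated with NKH477 at 0.25 uM final for 3 h. LiveBLAzer B/G FRET substrate was added and plates incubated 2 h at room temperature.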

[13] = target: Beta-2 adrenergic receptor (Homo sapiens) (UniProt P07550); test: Adrenergic beta2 receptor (ADRB2) small molecule antagonists, cell-based qHTS assay (AID 1963592); note: nearly all actives have a fitted effect of over 50% in size; note: potency is the fitted concentration of half-maximal effect
Outline: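 Cells (CHO, stable ADRB2 overexpression) incubated 18-20hr at 37C; compounds added from DMSO; agonist mix (1nM isoproterenol, 100uM IBMX, 25uM Ro-20-1724) added; 0.5hr RT; d2-cAMP and anti-cAMP-cryptate added; 1hr RT; 665/615 nm read.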

[14] = target: D(2) dopamine receptor (Homo sapiens) (UniProt P14416); test: Dopamine D2 receptor (DRD2) small molecule antagonists, cell-based qHTS assay (AID 1963595; active = well fitted inhibition curve with a large enough effect in the signal ratio in the repeat runs, with a control signal flat; the % refers to the signal ratio; note: potency is the fitted concentration of half-maximal effect)
Outline: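 Human DRD2 antagonist qHTS measuring cAMP by HTRF. The cells are exposed to compound for 10 min, then to NKH477 (200 nM) and quinpirole (12 nM) for 30 min at RT, with Ro20-1724 (0.1 mM) present throughout.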

[15] = p53 small molecule agonists, cell-based qHTS assay with rat liver microsomes: qHTS cell viability counter screen (AID 1963580); note: nearly all actives have a fitted effect of over 45% in size
Outline: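 p53RE-bla HCT-116 cells (4,000/well) rested 5 h at 37 C, then given Tox21 compounds in DMSO with rat liver microsomes (0.5 mg/mL final) plus NADPH (0.5 mg/mL final) for 16 h at 37 C. Viability read by CellTiter-Glo luminescence after 30 min at room temperature.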

[16] = target: Muscarinic acetylcholine receptor M1 (Homo sapiens) (UniProt P11229); test: Cholinergic receptor muscarinic 1 (CHRM1) small molecule antagonists, cell-based qHTS assay (AID 1963588); note: nearly all actives have a fitted effect of over 40% in size; note: potency is the fitted concentration of half-maximal effect
Outline: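 CHRM1-CHO calcium-flux assay, antagonist mode. Cells were seeded 18 h, dye-loaded 1 h at 37 C and given compound for 5 min at RT, then acetylcholine was added at 50nM. FDSS fluorescence was read 3 min; 15 concentrations, three runs.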

[17] = target: Beta-2 adrenergic receptor (Homo sapiens) (UniProt P07550); test: Adrenergic beta2 receptor (ADRB2) small molecule agonists, cell-based qHTS assay (AID 1963593);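 note: CHO cells stably overexpressing human ADRB2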
Outline: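 CHO cells stably over-expressing ADRB2 were plated overnight at 37C, then dosed with compounds plus a stimulation mix containing 100uM IBMX and 25uM Ro-20-1724 for 0.5hr at room temperature. cAMP was measured by HTRF competition, 1hr.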

[18] = target: D(2) dopamine receptor (Homo sapiens) (UniProt P14416); test: Dopamine D2 receptor (DRD2) small molecule agonists, cell-based qHTS assay (AID 1963594); note: nearly all actives have a fitted effect of over 35% in size
Outline: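 HEK293 cells stably expressing DRD2 were cultured 24 h at 37 C, then given Ro20-1724 (0.1 mM final) and compounds for 10 min at room temperature. NKH477 (200nM) was then added for 30 min. cAMP was read by HTRF.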

[19] = p53 small molecule agonists, cell-based qHTS assay with rat liver microsomes (AID 1963578)
Outline: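 Each plate received p53RE-bla cells, then compound, then rat liver microsomes and NADPH (both 0.5 mg/mL final). Plates were held 16 h at 37 C, and beta-lactamase activity was detected with LiveBLAzer over 2 h.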

[20] = p53 small molecule agonists, cell-based qHTS assay (AID 1963582; active = well fitted activation curve with a large enough effect in the signal ratio in the repeat runs, not every such curve was filed as active; the % refers to the signal ratio)
Outline: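 p53RE-bla beta-lactamase reporter cells rested 5 h at 37 C/5% CO2, then received compounds in DMSO by pin transfer and were incubated 16 h at 37 C. LiveBLAzer B/G FRET substrate was loaded for 2 h at room temperature before fluorescence reading.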

Measured: Potency

Chain of Beta-2 adrenergic receptor (Homo sapiens) (P07550 whole entry, looked up): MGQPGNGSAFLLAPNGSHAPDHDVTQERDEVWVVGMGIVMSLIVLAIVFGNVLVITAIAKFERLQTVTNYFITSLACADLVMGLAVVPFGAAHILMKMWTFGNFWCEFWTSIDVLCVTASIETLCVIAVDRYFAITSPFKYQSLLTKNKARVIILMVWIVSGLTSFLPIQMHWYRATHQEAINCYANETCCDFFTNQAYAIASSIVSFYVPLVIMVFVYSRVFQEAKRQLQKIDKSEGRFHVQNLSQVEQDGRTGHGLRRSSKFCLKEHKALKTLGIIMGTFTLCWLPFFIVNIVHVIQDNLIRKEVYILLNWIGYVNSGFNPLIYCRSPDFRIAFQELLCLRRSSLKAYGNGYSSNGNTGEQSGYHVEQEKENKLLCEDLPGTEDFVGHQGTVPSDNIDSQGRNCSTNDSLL
Chain of 5-hydroxytryptamine receptor 2A (Homo sapiens) (P28223 whole entry, looked up): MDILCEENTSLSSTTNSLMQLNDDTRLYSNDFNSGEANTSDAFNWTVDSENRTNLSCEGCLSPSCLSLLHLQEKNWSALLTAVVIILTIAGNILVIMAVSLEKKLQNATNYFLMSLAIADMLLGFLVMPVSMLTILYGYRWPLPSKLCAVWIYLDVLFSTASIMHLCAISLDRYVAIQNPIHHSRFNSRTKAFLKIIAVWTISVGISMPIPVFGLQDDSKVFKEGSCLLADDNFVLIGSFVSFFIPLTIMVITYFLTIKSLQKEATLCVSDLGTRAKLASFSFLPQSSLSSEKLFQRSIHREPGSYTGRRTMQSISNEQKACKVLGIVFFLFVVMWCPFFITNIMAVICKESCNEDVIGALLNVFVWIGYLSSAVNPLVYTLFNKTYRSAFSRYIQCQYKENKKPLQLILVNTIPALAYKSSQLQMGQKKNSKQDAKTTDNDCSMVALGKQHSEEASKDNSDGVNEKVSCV
Chain of Muscarinic acetylcholine receptor M1 (Homo sapiens) (P11229 whole entry, looked up): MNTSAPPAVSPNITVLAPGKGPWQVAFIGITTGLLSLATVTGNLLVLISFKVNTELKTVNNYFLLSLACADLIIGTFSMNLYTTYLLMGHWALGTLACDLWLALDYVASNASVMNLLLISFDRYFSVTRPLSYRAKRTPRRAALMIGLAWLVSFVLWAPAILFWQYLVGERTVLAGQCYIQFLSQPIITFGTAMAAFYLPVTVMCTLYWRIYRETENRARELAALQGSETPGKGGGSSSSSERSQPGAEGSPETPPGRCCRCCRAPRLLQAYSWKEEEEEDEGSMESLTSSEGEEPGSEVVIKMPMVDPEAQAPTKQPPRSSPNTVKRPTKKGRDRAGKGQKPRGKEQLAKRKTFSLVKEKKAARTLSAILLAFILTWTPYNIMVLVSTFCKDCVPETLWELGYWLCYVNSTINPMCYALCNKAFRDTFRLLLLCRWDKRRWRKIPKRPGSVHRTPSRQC
Chain of KiSS-1 receptor (Homo sapiens) (Q969F8 whole entry, looked up): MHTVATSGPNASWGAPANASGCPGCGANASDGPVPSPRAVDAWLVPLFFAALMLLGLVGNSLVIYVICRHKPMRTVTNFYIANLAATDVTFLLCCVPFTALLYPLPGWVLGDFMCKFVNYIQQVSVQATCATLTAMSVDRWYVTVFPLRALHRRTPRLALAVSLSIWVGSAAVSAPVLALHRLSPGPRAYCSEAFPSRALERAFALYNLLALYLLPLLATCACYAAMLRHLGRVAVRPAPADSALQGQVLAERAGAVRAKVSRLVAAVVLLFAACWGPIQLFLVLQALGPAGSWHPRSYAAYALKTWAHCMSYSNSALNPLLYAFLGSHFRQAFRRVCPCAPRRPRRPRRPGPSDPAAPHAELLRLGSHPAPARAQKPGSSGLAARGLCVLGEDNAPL
Chain of D(2) dopamine receptor (Homo sapiens) (P14416 whole entry, looked up): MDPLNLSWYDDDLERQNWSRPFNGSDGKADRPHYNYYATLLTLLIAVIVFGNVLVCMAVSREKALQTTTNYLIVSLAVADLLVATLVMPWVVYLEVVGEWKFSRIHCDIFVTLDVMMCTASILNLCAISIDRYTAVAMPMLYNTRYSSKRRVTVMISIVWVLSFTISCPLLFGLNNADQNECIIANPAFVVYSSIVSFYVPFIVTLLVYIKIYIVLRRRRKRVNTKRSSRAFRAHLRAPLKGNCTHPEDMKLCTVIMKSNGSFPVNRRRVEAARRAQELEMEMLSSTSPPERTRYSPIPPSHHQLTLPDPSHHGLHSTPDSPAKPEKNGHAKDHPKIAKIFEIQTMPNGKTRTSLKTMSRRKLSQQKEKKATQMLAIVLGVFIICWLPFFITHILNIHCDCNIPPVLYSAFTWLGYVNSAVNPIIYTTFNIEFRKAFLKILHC
Chain of Gonadotropin-releasing hormone receptor (Homo sapiens) (P30968 whole entry, looked up): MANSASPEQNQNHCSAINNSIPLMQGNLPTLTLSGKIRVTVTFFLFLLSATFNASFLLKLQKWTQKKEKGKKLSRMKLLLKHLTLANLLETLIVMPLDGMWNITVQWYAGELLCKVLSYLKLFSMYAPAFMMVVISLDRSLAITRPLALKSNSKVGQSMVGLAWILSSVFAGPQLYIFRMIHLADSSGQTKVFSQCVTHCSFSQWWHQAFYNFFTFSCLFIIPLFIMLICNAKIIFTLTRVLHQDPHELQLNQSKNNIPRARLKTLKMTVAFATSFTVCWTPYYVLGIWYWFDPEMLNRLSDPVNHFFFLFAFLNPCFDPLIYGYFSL

CN1C(=O)c2ccccc2C1=O
active: [13] 54.5 µM
not listed: [15] | [16] | [17] | [18] | [19] | [20]
inactive: all other assays above

CC(C(=O)O)c1ccc2c(c1)[nH]c1ccc(Cl)cc12 (stereo not given)
not listed: [6] | [7] | [9] | [10] | [11] | [12] | [19] | [20]
inactive: all other assays above

N=C(N)N
not listed: [5] | [17] | [18]
inactive: all other assays above

O=C(c1ccccc1)C1CCCCC1
not listed: [17] | [18] | [19]
inactive: all other assays above

CCc1c(C)cc(N)c(CC)c1N
not listed: [10] | [13] | [17] | [19]
inactive: all other assays above

CC1(C)[C@@H](O)CC[C@]2(C)[C@H]3C(=O)C=C4[C@@H]5C[C@@](C)(C(=O)O)CC[C@]5(C)CC[C@@]4(C)[C@]3(C)CC[C@@H]12
active: [1] 67.8 µM | [2] 34.3 µM | [6] 32 µM | [9] 48.4 µM
inactive: [3] | [4] | [5] | [20] | [8] | [16] | [13] | [18] | [14]

Nc1c(I)cc(I)c(C(=O)N(CCC(=O)O)c2ccccc2)c1I
not listed: [5]
inactive: all other assays above

Cc1cc(CCN2CCN(c3nsc4ccccc34)CC2)cc2c1NC(=O)CC2(C)C
active: [1] 48.6 µM | [7] 45.8 µM | [16] 16.8 µM | [13] 34.4 µM | [14] 0.243 µM
inactive: [2] | [3] | [4] | [5] | [19] | [8] | [10] | [18]

CCOC(=O)/C=C(C)/C=C/C=C(C)/C=C/c1c(C)cc(OC)c(C)c1C
not listed: [6] | [11] | [18] | [19] | [20]
inactive: all other assays above

CO[C@@H]1[C@@H](OC)[C@H](C)[C@@](O)(CC(=O)O)O[C@H]1[C@H](C)[C@H]1O[C@@]2(CC[C@@](C)([C@H]3CC[C@@](C)([C@@H]4O[C@@H]([C@H]5O[C@](C)(O)[C@H](C)C[C@@H]5C)C[C@@H]4OC4C[C@H](OC)[C@@H](OC)[C@H](C)O4)O3)O2)C[C@H](O)[C@H]1C (stereo not given in full)
inactive: [2] | [3] | [4] | [5] | [15] | [11] | [13] | [17] | [18] | [14]
active: [1] 0.237 µM

C=CCCCCCC
not listed: [6] | [14] | [15]
inactive: all other assays above

CCCCOC(=O)CC#N
active: [6] 17 µM
not listed: [5] | [12]
inactive: all other assays above

CCCCCCCC/C=C/CCCOC(C)=O
not listed: [6] | [15] | [17]
inactive: all other assays above

Cc1cc(O)c2ccccc2c1O
active: [1] 13.3 µM
not listed: [7] | [11] | [12] | [14] | [15] | [17] | [19]
inactive: all other assays above

CC(C)OC(=O)OCOP(=O)(CO[C@H](C)Cn1cnc2c(N)ncnc21)OCOC(=O)OC(C)C
not listed: [5] | [17]
inactive: all other assays above

O=C(O)c1cc(C(=O)O)cc(C(=O)O)c1
not listed: [13] | [14] | [19]
inactive: all other assays above

Clc1cc(Cl)c2c(c1)N=C1CCCCCN1C2
not listed: [6] | [7] | [11] | [12] | [14] | [15] | [16]
inactive: all other assays above
